Experimental data as given in PubChem BioAssay (NCATS).
Inconclusive results are not listed. The source made the active and inactive calls. Calls follow the shape of the dose curve; as a rule, active = well fitted inhibition curve with a large enough effect; inconclusive = small, poorly fitted or top-dose-only effect; inactive = flat fitted curve, though single readings scatter.

System: W2
Test: qHTS profiling for inhibitors of Plasmodium falciparum proliferation (AID 504749); also: nearly all actives have a fitted effect of over 60% in size;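 as to activity, negative = inhibition: 0% = DMSO vehicle and full inhibition = artemisinin control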
Conditions: P. falciparum in erythrocytes, SYBR Green DNA, 72 h; series mostly up to 28.7 µM; activity, negative = inhibition: at the top concentration
Procedure, shortened: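 Parasite proliferation within erythrocytes, 72 h exposure. Endpoint: SYBR Green I fluorescence after overnight lysis at room temperature. Controls: 0.29 uM artemisinin, DMSO.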
Potency is read from the fitted curve at half-maximal effect.

SMILES	activity, negative = inhibition	Potency
CC(=O)Nc1ccc(OC(C)=O)cc1	7.32% (inactive)	–
CC(C)(C)c1ccc2c(S(=O)(=O)O)c(C(C)(C)C)ccc2c1	6% (inactive)	–
CCCCCCCCCCCCOCCCN	-10.9% (inactive)	–
COC(=O)C(CN)c1c[nH]c2ccc(OC)cc12 (centres undefined)	-18.7% (inactive)	–
CC1(C)S[C@@H]2[C@H](NC(=O)C3(N)CCCCC3)C(=O)N2[C@H]1C(=O)O	-2.62% (inactive)	–
FC(F)(F)C(F)(F)C(F)(F)C(F)(F)C(F)(F)C(F)(F)F	6.4% (inactive)	–
CCCCO	8.76% (inactive)	–
CCOC(=O)c1c[nH]c2cc(OCC(C)C)c(OCC(C)C)cc2c1=O	–	53.6 nM (active)
CCN(CC)CCOc1ccc2nc(N(C)C)sc2c1	3.27% (inactive)	–
OCl	6.81% (inactive)	–
COC(=O)CC[C@H](N)C(=O)O	3.97% (inactive)	–
COc1cc(S(C)=O)ccc1-c1nc2ncccc2[nH]1 (centres undefined)	16.5% (inactive)	–
O=C(O)Cc1nn(Cc2ccc(Br)cc2F)c(=O)c2ccccc12	-4.85% (inactive)	–
O=C(O)/C=C/c1ccccc1	15.3% (inactive)	–
Cc1cccc(C)c1NC(=O)NC1=CCCN1C	8.18% (inactive)	–
NCC[C@H](O)C(=O)N[C@@H]1C[C@H](N)[C@@H](O[C@H]2O[C@H](CN)[C@@H](O)[C@H](O)[C@H]2O)[C@H](O)[C@H]1O[C@H]1O[C@H](CO)[C@@H](O)[C@H](N)[C@H]1O	-10.5% (inactive)	–
CC1=CC(=O)NS(=O)(=O)O1	-12% (inactive)	–
O=C(O)[C@H]1C(=CCO)O[C@H]2CC(=O)N12	10.6% (inactive)	–
CCC(Cc1c(I)cc(I)c(O)c1I)C(=O)O (centres undefined)	6.95% (inactive)	–
CCCCC[C@H](O)/C=C/[C@@H]1[C@H]2C/C(=C/CCCC(=O)O)O[C@H]2C[C@H]1O	-2.56% (inactive)	–

SMILES	activity, negative = inhibition	Potency
FCOC(C(F)(F)F)C(F)(F)F	-0.895% (inactive)	–
C=Cc1ccc(S(=O)(=O)O)cc1	11.5% (inactive)	–
CC12CCC(C[N+](C)(CCC[N+](C)(C)C)C1)C2(C)C (centres undefined)	-2.52% (inactive)	–
CC1CC(OC(=O)C(O)c2ccccc2)CC(C)(C)C1 (centres undefined)	4.74% (inactive)	–
CC/C(=C(/CC)c1ccc(OP(=O)(O)O)cc1)c1ccc(OP(=O)(O)O)cc1	0.334% (inactive)	–
O=C(NNCNNC(=O)c1ccncc1)c1ccncc1	14.3% (inactive)	–
CC(C)c1ncc([N+](=O)[O-])n1C	5.38% (inactive)	–
CC(C)CCC[C@@H](C)[C@H]1CC[C@H]2[C@@H]3CC[C@@H]4C[C@H](O)CC[C@]4(C)[C@H]3CC[C@]12C	-24.2% (inactive)	–
Cc1ccc(S(=O)(=O)NCl)cc1	-2.67% (inactive)	–
CC(/C=C/C=C(\C)C(=O)O[C@@H]1O[C@H](CO[C@@H]2O[C@H](CO)[C@@H](O)[C@H](O)[C@H]2O)[C@@H](O)[C@H](O)[C@H]1O)=C\C=C\C=C(C)\C=C\C=C(/C)C(=O)O[C@@H]1O[C@H](CO[C@@H]2O[C@H](CO)[C@@H](O)[C@H](O)[C@H]2O)[C@@H](O)[C@H](O)[C@H]1O	8.47% (inactive)	–
CCCCCCCCCCCCCCCCCC(=O)OCC(C)O (centres undefined)	14.1% (inactive)	–
CC(C)(Oc1ccc(C2CCCc3ccccc32)cc1)C(=O)O (centres undefined)	-18.1% (inactive)	–
CO	5.31% (inactive)	–
O=C(O)/C=C/C(=O)Nc1ccc(S(=O)(=O)Nc2nccs2)cc1	2.03% (inactive)	–
N[C@H](CC(=O)O)C(=O)O	4.67% (inactive)	–
CCCc1ccc(C(=O)O)cc1	-1.67% (inactive)	–
O=S(=O)(O)CC(S)CS (centres undefined)	7.56% (inactive)	–
O=c1[nH]c(=O)n([C@H]2C[C@H](O)[C@@H](CO)O2)cc1/C=C/Br	-0.506% (inactive)	–
CN[C@@H]1[C@H](O[C@H]2[C@H](O[C@H]3[C@H](O)[C@@H](O)[C@H](N=C(N)N)[C@@H](O)[C@@H]3N=C(N)N)O[C@@H](C)[C@]2(O)C=O)O[C@@H](CO)[C@H](O)[C@H]1O	-1.27% (inactive)	–
